From PubChem
HIF-2a inh: blocks HIF-2a reporter activity | 786-0 RCC cells HIF-2a reporter, luciferase luminescence, overnight | 360,000 tested, 0.72% active | inhibition, % at 18.8 µM;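 active means inhibition of the luminescence signal of 40% or more relative to plate controls, in a single-dose primary screen at 18.75 µM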
PPC-1+TRAIL kill: PPC-1 cancer cell killing with TRAIL present. PPC-1 cells + TRAIL, ATPLite viability luminescence. cell killing (% activity), % at 4 µM or 5 µM. 220,000 tested, 0.41% active. AID 1443;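 active means cell killing above 50% in the first pass at 4 µM, then a duplicate retest at 5 µM averaging 50% or more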;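 further: plate controls were cells with TRAIL plus DMSO for no effect and medium-only wells lacking cells for full effect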
KKLEB cytotox: CF airway cell cytotoxicity counter-screen; 360,000 tested, 0.36% active; KKLEB CF airway cells viability, ATPlite luminescence, overnight; hits give low values; cells stimulated with P. aeruginosa culture filtrate; AID 602141; activity change (cytotoxicity), % at 5 µM;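 active means corrected activity change at or below -50% at 5 µM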
iPSC survival up: hiPSC single-cell survival enhancement | survival enhancement, % at 20 µM | ATPlite luminescence; 100% = ROCK inhibitor wells, 0% = DMSO | 360,000 tested, 0.044% active | AID 602274; in the data active means survival enhancement above about 18%;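 further: cells exposed to compounds for 16 hours before the ATP read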
TRAIL sens C8: sensitizes caspase-8 expressing cells to TRAIL | AID 624354 | NB7+C8 cells + TRAIL, ATPlite viability luminescence | 360,000 tested, 1% active | inhibition (viability loss, TRAIL sensitization), % at 10 µM;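 active means compounds causing at least 50% loss of cell viability in the single-dose screen, relative to plate controls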
CF NFkB inh: cystic fibrosis NF-kB activation inhibition; 360,000 tested, 0.86% active; inhibition, % at 5 µM; AID 588850; KKLEB NF-kB-GFP reporter, PAF-induced, GFP fluorescence overnight;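 active means at least 50% inhibition at 5 µM, scaled per plate between neutral and stimulator controls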;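 further: PAF is a Pseudomonas aeruginosa culture filtrate used as stimulus; plate controls were PAF-stimulated DMSO wells for no effect and unstimulated DMSO wells for full effect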
PPC-1 tox: PPC-1 cell cytotoxicity | shares compounds with PPC-1+TRAIL kill | PPC-1 viability, ATPlite luminescence, overnight | cytotoxicity, % at 5 µM | 1,200 tested, 50% active;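 active means reconfirmed compounds whose average cytotoxicity reaches 50% or more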;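 further: 0% = DMSO-treated cells and 100% = wells holding medium but no cells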
* hit, by the source's call. In the library only some 2.2% were active in any assay of this set; here they are far more common.

What do the screens show for `Cc1ccc(C#N)c(SCC(=O)Nc2nccs2)n1`?
HIF-2a inh: -231.0; PPC-1+TRAIL kill: 54.5*; KKLEB cytotox: 1.0; iPSC survival up: -3.5; TRAIL sens C8: 46.7; CF NFkB inh: 9.1; PPC-1 tox: 58.6*

How did O=C1C(C=NCc2ccncc2)=C(O)c2ccccc21 do in these assays?
HIF-2a inh: -14.0; PPC-1+TRAIL kill: 2.9; KKLEB cytotox: -6.2; iPSC survival up: -1.2; TRAIL sens C8: -22.7; CF NFkB inh: -4.9

What do the screens show for `O=C(COC(=O)C1CCC1)Nc1ncc(Cl)cc1Cl`?
HIF-2a inh: 6.2; KKLEB cytotox: -2.8; iPSC survival up: 0.5; TRAIL sens C8: 4.7; CF NFkB inh: 16.4

Results for Nc1cccnc1S(=O)(=O)c1cccc(C(F)(F)F)c1 ?
HIF-2a inh: 22.4; KKLEB cytotox: 8.7; iPSC survival up: -0.7; TRAIL sens C8: -19.4; CF NFkB inh: -12.6

How did Cc1oc2c(c1C(=O)NCc1cccnc1)C(=O)c1ccccc1C2=O do in these assays?
PPC-1+TRAIL kill: 95.2*; PPC-1 tox: 94.4*

How did Cc1ccc2nc(-c3cccnc3)oc2c1 do in these assays?
HIF-2a inh: -265.6; PPC-1+TRAIL kill: 14.9; KKLEB cytotox: -20.1; iPSC survival up: -0.4; TRAIL sens C8: 8.3; CF NFkB inh: -18.4

Results for Cc1cc(C)c(C#N)c(SCC(=O)Nc2ccccc2C(N)=O)n1 ?
HIF-2a inh: -178.3; PPC-1+TRAIL kill: 73.0*; KKLEB cytotox: -20.9; iPSC survival up: -3.5; TRAIL sens C8: 49.8; CF NFkB inh: -13.6; PPC-1 tox: 73.6*

What do the screens show for `CCN(CC)C(=O)C1=C(C)NC(=S)NC1c1ccc(C)s1` (configuration not stated)?
HIF-2a inh: 5.6; PPC-1+TRAIL kill: -6.3; KKLEB cytotox: 7.4; iPSC survival up: 0.3; TRAIL sens C8: 4.1; CF NFkB inh: -0.3; PPC-1 tox: -12.8

How did COc1ccc(/C=C/c2cc(C(=O)O)c3ccccc3n2)cc1 do in these assays?
HIF-2a inh: 22.1; PPC-1+TRAIL kill: 95.5*; KKLEB cytotox: -13.7; iPSC survival up: -0.9; TRAIL sens C8: 94.5*; CF NFkB inh: -11.2; PPC-1 tox: 95.5*

What do the screens show for `O=c1cc(-c2ccccc2)[nH]c2nc3ccccc3n12`?
HIF-2a inh: -209.3; PPC-1+TRAIL kill: 69.9*; KKLEB cytotox: -22.6; iPSC survival up: -4.2; TRAIL sens C8: 84.4*; CF NFkB inh: -13.1; PPC-1 tox: 64.7*

Results for O=C(NCc1ccccc1Cl)C1CCCN(S(=O)(=O)c2cccc3nonc23)C1 (configuration not stated) ?
HIF-2a inh: 4.4; KKLEB cytotox: -4.7; iPSC survival up: -0.4; TRAIL sens C8: 14.0; CF NFkB inh: -2.2

Results for CSc1nc(C)cc(SCC(=O)Nc2ccccc2)n1 ?
HIF-2a inh: -6.1; PPC-1+TRAIL kill: -8.4; KKLEB cytotox: -11.8; iPSC survival up: -0.1; TRAIL sens C8: -1.8; CF NFkB inh: 8.8; PPC-1 tox: -14.0

How did CCOc1ccc(-c2ccc(SCC(=O)Nc3nnc(C)s3)nn2)cc1 do in these assays?
HIF-2a inh: -218.2; PPC-1+TRAIL kill: 73.5*; KKLEB cytotox: -24.0; iPSC survival up: -0.6; TRAIL sens C8: 62.4*; CF NFkB inh: -15.1; PPC-1 tox: 74.7*

What do the screens show for `CCc1ccc(-c2cc(C)no2)cc1S(=O)(=O)N1CCN(C(=O)c2ccco2)CC1`?
HIF-2a inh: 13.1; KKLEB cytotox: -2.6; iPSC survival up: -0.1; TRAIL sens C8: 10.4; CF NFkB inh: 30.8

Results for COc1ccc(/C=C/C(=O)Nc2ccccc2C(=O)O)cc1 ?
HIF-2a inh: -50.0; PPC-1+TRAIL kill: 82.7*; KKLEB cytotox: -7.5; iPSC survival up: -0.9; TRAIL sens C8: 85.8*; CF NFkB inh: -10.0; PPC-1 tox: 82.6*

Results for Cc1csc(NC(=O)CCS(=O)(=O)c2ccc(Br)cc2)n1 ?
HIF-2a inh: 11.0; PPC-1+TRAIL kill: 6.5; KKLEB cytotox: 3.6; iPSC survival up: 7.5; TRAIL sens C8: 15.9; CF NFkB inh: 5.5; PPC-1 tox: 12.1

How did CCn1nnc2cc(C(=O)NCCc3ccccc3F)ccc21 do in these assays?
HIF-2a inh: 5.3; KKLEB cytotox: -1.5; iPSC survival up: 0.4; TRAIL sens C8: 14.1; CF NFkB inh: 11.1

Results for S=C(Nc1ccc2c(c1)OCO2)N1CCN(Cc2ccco2)CC1 ?
HIF-2a inh: -167.2; PPC-1+TRAIL kill: 53.1*; KKLEB cytotox: -6.3; iPSC survival up: -1.7; TRAIL sens C8: 59.9*; CF NFkB inh: -31.3; PPC-1 tox: 55.9*

What do the screens show for `Cc1nn(CC(=O)N2c3ccccc3NC(=O)C2(C)C)c(C)c1[N+](=O)[O-]`?
HIF-2a inh: 0.8; PPC-1+TRAIL kill: 1.6; KKLEB cytotox: 0.6; iPSC survival up: 1.0; TRAIL sens C8: 2.7; CF NFkB inh: -8.9

How did Cc1ccc(N2CC(C(=O)NCCS(=O)(=O)N3CCN(c4ccccc4)CC3)CC2=O)cc1C (configuration not stated) do in these assays?
HIF-2a inh: 3.2; KKLEB cytotox: -11.9; iPSC survival up: -0.1; TRAIL sens C8: 11.1; CF NFkB inh: 6.0

How did Cc1cc(-n2[nH]c(C)c(C)c2=O)nc(-c2ccccc2O)n1 do in these assays?
HIF-2a inh: 4.1; PPC-1+TRAIL kill: 11.8; KKLEB cytotox: -3.3; iPSC survival up: -0.8; TRAIL sens C8: 12.7; CF NFkB inh: -2.7; PPC-1 tox: 8.0

How did N#Cc1ccccc1NC(=O)CNc1ccccc1N1CCCCC1 do in these assays?
HIF-2a inh: 9.1; PPC-1+TRAIL kill: -13.0; KKLEB cytotox: 5.4; iPSC survival up: 0.3; TRAIL sens C8: -5.7; CF NFkB inh: 7.6; PPC-1 tox: -23.8

Results for O=C(O)[C@H](Cc1c[nH]c2ccccc12)Nc1ncccc1[N+](=O)[O-] ?
HIF-2a inh: 18.4; KKLEB cytotox: 0.7; iPSC survival up: -0.4; TRAIL sens C8: 7.8; CF NFkB inh: 9.0

Results for COc1cc(/C=C2\CCc3c2nc2ccccc2c3C(=O)O)cc(OC)c1OC ?
HIF-2a inh: -93.5; PPC-1+TRAIL kill: 51.8*; KKLEB cytotox: 13.6; iPSC survival up: -0.6; TRAIL sens C8: 57.3*; CF NFkB inh: -13.8; PPC-1 tox: 53.8*

How did CCOc1ccc(-c2ccc(SCC)nn2)cc1 do in these assays?
HIF-2a inh: -71.7; PPC-1+TRAIL kill: 59.6*; KKLEB cytotox: -21.8; iPSC survival up: -1.0; TRAIL sens C8: 72.8*; CF NFkB inh: -2.2; PPC-1 tox: 56.8*

Results for CCOC(=O)N1CCN(C2=C(NS(=O)(=O)c3ccccc3)C(=O)c3ccccc3C2=O)CC1 ?
HIF-2a inh: -1.1; KKLEB cytotox: -4.9; iPSC survival up: -0.1; TRAIL sens C8: 18.0; CF NFkB inh: 10.9
